# According to publication PMC7862700, “An all-to-all approach to the identification of sequence-specific readers for epigenetic DNA modifications on cytosine”:
# How the values were obtained:
# Experiment in all cases: DAPPL (digital affinity profiling via proximity ligation, sequencing); 10 mM Tris-HCl pH 7.5, 50 mM NaCl, 1 mM DTT, 4% glycerol, room temperature, 30 min; GST-TFs on glutathione beads, 16-mer random dsDNA library, 0.1% formaldehyde crosslink after washing; high values mean tight binding
# FEV = molecular target: T1, FEV (Homo sapiens, UniProt Q99581 1-238); conditions: protein: recombinant; tags: N-terminal GST; dsDNA, one strand shown
# T1 sequence: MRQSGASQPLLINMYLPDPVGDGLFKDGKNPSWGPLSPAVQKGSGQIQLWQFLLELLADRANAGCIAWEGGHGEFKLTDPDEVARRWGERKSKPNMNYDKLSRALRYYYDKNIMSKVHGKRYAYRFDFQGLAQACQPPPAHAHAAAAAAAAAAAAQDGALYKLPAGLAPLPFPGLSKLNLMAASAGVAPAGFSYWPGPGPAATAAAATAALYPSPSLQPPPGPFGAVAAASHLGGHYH
# Procedure, shortened: (§1)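 Human transcription factors fused to GST were expressed in yeast, captured on glutathione beads, given DNA barcodes and pooled with a GST-only negative control. Pools were incubated with 200 nmole of a 16-mer random double-stranded DNA library in Tris/NaCl/DTT/glycerol buffer at room temperature for 30 min. They were then washed, crosslinked with 0.1% formaldehyde, proximity-ligated (BsaI/T4 ligase, 1 h, 37 °C), PCR-amplified and sequenced on an Illumina NextSeq500. Binding signal is each 6-mer's read frequency for a factor divided by its frequency for the GST control.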
# ETV5 = ETV5 (Homo sapiens, UniProt P41161 1-510); conditions: protein: recombinant; tags: N-terminal GST; dsDNA, one strand shown
# Chain of ETV5 (P41161 whole entry): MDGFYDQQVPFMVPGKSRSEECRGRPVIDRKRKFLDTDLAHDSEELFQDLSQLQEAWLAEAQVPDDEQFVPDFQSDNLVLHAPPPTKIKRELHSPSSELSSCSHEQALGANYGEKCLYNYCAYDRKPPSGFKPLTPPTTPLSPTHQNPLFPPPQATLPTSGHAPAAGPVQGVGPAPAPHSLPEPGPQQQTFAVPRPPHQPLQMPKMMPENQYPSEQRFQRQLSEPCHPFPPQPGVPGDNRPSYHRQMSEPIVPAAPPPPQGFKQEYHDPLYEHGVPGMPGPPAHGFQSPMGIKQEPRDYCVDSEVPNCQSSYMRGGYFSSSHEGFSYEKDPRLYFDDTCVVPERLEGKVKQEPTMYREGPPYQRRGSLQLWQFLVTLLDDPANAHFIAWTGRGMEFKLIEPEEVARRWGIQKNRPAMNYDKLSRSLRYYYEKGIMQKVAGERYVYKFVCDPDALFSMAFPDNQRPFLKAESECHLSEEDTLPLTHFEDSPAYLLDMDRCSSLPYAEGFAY
# Procedure, shortened: as §1
# HSF1 = HSF1 (Homo sapiens, UniProt Q00613 1-529); conditions: protein: recombinant; tags: N-terminal GST; chain copies: 3; dsDNA, one strand shown
# Chain of HSF1 (Q00613 whole entry): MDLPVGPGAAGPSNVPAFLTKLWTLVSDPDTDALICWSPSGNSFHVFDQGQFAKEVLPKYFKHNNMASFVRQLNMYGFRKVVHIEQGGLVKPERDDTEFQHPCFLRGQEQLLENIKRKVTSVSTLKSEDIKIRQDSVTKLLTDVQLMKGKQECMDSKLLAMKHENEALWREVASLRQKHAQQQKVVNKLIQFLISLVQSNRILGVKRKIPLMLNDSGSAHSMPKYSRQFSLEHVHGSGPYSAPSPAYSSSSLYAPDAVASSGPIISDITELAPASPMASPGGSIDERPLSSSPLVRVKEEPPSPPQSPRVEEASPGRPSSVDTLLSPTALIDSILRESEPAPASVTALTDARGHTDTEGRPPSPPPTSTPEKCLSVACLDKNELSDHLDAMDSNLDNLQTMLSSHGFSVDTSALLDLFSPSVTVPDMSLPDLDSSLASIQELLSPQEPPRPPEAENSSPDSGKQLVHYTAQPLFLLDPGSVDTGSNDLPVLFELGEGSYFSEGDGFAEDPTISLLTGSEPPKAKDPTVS
# Procedure, shortened: as §1
# SPIC = molecular target: T2, SPIC (Homo sapiens, UniProt Q8N5J4 1-248); conditions: protein: recombinant; tags: N-terminal GST; dsDNA, one strand shown
# T2 sequence: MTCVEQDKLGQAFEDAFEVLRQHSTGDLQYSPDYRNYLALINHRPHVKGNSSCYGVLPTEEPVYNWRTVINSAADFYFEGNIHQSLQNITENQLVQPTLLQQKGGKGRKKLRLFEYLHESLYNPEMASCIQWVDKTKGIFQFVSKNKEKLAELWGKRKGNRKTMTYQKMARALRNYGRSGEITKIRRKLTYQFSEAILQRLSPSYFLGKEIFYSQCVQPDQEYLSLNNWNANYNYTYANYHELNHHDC
# Procedure, shortened: as §1
# ELF4 = ELF4 (Homo sapiens, UniProt Q99607 1-663); conditions: protein: recombinant; tags: N-terminal GST; dsDNA, one strand shown
# Chain of ELF4 (Q99607 whole entry): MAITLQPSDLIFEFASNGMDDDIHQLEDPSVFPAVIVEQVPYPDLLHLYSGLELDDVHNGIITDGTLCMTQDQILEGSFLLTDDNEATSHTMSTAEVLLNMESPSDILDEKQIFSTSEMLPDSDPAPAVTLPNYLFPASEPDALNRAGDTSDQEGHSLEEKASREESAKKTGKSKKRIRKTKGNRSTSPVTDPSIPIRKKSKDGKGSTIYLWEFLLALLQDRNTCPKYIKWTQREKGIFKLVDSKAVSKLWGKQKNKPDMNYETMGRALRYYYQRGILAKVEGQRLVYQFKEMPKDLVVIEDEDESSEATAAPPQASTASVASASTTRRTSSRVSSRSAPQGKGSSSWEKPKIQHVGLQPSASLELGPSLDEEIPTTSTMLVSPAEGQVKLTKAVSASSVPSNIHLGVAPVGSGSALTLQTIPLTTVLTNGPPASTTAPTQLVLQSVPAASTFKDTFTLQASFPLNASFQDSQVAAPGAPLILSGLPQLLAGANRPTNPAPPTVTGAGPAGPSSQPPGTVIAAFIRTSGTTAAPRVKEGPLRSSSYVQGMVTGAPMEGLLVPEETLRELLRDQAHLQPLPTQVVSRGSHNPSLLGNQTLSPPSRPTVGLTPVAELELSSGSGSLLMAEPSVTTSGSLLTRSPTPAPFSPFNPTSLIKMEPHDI
# Procedure, shortened: as §1
# ELK4 = molecular target: T3, ELK4 (Homo sapiens, UniProt P28324-2 1-405); conditions: protein: recombinant; tags: N-terminal GST; dsDNA, one strand shown
# T3 sequence: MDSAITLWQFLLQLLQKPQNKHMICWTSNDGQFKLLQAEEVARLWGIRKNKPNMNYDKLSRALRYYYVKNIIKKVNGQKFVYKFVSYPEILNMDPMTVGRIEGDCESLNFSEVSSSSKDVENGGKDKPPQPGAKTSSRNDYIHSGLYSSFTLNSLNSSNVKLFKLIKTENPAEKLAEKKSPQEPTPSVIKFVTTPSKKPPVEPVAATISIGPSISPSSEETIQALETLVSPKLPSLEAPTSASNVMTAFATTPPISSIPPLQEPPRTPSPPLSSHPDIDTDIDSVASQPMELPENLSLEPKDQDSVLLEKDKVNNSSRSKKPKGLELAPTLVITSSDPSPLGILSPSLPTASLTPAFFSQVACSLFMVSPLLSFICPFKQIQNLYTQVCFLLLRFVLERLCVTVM
# Procedure, shortened: as §1
# ETV2 = molecular target: T4, ETV2 (Homo sapiens, UniProt O00321 1-342); conditions: protein: recombinant; tags: N-terminal GST; dsDNA, one strand shown
# T4 sequence: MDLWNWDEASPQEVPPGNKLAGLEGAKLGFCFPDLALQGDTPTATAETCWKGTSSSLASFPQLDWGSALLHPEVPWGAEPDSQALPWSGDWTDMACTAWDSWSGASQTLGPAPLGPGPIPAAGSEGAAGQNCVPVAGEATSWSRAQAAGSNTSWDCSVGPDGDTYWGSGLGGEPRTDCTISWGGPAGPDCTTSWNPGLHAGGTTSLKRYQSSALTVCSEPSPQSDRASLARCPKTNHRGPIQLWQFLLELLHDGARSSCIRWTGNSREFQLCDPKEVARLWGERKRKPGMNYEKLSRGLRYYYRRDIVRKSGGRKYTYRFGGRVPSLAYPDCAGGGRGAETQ
# Procedure, shortened: as §1
# ELF3 = molecular target: T5, ELF3 (Homo sapiens, UniProt P78545 1-371); conditions: protein: recombinant; tags: N-terminal GST; dsDNA, one strand shown
# T5 sequence: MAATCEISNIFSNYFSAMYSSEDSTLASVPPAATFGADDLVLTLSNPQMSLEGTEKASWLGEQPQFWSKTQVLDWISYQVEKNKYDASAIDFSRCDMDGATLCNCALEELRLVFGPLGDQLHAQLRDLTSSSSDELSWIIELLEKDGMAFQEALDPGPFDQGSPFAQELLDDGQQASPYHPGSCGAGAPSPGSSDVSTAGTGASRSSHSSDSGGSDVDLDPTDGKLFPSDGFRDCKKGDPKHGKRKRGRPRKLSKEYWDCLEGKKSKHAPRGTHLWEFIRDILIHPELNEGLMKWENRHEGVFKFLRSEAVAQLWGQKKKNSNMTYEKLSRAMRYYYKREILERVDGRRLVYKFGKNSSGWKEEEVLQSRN
# Procedure, shortened: as §1
# CRX = CRX (Homo sapiens, UniProt O43186 1-299); conditions: protein: recombinant; tags: N-terminal GST; dsDNA, one strand shown
# Chain of CRX (O43186 whole entry): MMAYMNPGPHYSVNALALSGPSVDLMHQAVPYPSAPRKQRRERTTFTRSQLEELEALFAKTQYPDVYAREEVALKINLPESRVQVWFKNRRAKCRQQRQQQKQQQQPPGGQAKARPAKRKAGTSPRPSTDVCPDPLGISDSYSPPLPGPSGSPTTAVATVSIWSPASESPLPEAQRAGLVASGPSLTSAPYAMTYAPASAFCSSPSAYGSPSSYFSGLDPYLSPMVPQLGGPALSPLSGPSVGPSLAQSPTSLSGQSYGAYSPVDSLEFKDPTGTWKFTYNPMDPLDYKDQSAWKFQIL
# Procedure, shortened: as §1
# ETV1 = ETV1 (Homo sapiens, UniProt P50549 1-477); conditions: protein: recombinant; tags: N-terminal GST; dsDNA, one strand shown
# Chain of ETV1 (P50549 whole entry): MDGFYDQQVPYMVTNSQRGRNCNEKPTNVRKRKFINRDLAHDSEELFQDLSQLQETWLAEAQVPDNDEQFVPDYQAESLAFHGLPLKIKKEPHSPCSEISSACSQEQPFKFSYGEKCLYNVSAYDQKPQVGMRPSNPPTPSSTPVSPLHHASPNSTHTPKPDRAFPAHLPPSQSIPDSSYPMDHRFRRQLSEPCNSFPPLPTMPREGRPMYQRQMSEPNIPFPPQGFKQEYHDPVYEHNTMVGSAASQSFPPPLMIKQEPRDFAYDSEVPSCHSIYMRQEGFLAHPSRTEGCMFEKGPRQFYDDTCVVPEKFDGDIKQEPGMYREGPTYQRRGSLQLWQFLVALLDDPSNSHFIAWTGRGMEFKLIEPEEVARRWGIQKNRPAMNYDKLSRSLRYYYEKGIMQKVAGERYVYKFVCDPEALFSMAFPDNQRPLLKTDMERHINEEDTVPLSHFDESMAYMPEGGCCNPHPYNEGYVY
# Procedure, shortened: as §1
# ERF = molecular target: T6, ERF (Homo sapiens, UniProt P50548 1-548); conditions: protein: recombinant; tags: N-terminal GST; dsDNA, one strand shown
# T6 sequence: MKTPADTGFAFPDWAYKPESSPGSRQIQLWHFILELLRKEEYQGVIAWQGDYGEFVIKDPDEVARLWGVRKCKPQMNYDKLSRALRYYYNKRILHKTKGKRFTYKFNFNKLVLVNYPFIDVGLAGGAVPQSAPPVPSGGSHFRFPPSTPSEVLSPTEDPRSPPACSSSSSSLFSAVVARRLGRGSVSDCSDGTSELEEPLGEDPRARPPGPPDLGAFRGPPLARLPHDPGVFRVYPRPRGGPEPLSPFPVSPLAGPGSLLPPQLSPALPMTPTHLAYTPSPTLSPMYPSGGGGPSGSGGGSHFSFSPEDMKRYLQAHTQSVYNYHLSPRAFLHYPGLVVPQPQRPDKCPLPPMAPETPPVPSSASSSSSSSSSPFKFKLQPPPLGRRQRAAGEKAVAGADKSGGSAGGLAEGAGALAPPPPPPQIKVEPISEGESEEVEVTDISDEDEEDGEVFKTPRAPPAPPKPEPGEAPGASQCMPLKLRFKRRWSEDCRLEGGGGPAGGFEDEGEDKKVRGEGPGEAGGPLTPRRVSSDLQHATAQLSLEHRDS
# Procedure, shortened: as §1
# ETV3L = molecular target: T7, ETV3L (Homo sapiens, UniProt Q6ZN32 1-361); conditions: protein: recombinant; tags: N-terminal GST; dsDNA, one strand shown
# T7 sequence: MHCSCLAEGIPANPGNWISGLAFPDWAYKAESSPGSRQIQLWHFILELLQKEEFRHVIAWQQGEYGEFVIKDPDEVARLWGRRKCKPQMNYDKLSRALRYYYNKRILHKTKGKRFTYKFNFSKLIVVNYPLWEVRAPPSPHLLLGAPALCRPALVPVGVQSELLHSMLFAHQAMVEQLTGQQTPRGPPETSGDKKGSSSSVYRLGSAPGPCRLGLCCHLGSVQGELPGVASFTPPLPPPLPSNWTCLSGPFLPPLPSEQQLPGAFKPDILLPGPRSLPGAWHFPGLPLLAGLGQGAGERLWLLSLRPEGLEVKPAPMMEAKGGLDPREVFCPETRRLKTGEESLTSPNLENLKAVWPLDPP
# Procedure, shortened: as §1
# ETS2 = molecular target: T8, ETS2 (Homo sapiens, UniProt P15036 1-469); conditions: protein: recombinant; tags: N-terminal GST; dsDNA, one strand shown
# T8 sequence: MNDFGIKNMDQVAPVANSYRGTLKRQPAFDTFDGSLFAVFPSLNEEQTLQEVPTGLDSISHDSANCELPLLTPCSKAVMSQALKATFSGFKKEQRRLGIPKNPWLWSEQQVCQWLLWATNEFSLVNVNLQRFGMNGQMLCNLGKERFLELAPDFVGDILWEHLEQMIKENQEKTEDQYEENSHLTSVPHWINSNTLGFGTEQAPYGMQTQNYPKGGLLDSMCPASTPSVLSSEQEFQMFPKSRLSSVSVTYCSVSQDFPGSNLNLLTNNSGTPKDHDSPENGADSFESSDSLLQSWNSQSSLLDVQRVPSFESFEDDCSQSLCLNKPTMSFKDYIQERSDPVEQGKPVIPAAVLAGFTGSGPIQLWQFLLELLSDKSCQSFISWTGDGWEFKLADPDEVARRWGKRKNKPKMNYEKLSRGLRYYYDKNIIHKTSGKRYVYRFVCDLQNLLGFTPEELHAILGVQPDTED
# Procedure, shortened: as §1
# SPDEF = molecular target: T9, SPDEF (Homo sapiens, UniProt O95238 1-335); conditions: protein: recombinant; tags: N-terminal GST; dsDNA, one strand shown
# T9 sequence: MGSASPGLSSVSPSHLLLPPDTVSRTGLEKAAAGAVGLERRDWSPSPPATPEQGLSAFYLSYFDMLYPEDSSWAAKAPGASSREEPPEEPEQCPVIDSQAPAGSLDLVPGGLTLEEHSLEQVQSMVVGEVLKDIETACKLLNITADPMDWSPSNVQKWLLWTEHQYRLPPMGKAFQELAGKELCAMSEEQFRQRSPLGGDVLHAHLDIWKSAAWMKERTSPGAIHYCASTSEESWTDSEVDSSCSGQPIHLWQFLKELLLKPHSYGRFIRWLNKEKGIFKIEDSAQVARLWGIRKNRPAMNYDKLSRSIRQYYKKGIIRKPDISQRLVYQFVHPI
# Procedure, shortened: as §1
# ETV7 = molecular target: T10, ETV7 (Homo sapiens, UniProt Q9Y603 1-341); conditions: protein: recombinant; tags: N-terminal GST; dsDNA, one strand shown
# T10 sequence: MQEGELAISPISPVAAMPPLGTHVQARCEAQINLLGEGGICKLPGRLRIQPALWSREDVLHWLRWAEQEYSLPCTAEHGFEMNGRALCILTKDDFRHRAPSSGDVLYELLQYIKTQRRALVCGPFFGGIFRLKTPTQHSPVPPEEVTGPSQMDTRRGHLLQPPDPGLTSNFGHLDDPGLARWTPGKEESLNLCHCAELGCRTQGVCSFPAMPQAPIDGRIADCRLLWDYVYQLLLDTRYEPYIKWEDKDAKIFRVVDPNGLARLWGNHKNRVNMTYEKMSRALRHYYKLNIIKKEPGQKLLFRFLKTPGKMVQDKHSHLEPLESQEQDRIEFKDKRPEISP
# Procedure, shortened: as §1
# ELF5 = molecular target: T11, ELF5 (Homo sapiens, UniProt Q9UKW6-2 1-255); conditions: protein: recombinant; tags: N-terminal GST; dsDNA, one strand shown
# T11 sequence: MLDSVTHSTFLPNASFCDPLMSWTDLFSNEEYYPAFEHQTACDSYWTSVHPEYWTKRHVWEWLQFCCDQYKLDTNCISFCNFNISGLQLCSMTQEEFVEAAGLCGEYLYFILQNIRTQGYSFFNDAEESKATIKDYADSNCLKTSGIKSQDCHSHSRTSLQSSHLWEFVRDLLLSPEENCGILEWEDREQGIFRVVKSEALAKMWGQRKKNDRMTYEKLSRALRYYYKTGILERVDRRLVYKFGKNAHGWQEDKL
# Procedure, shortened: as §1
# ETV3 = molecular target: T12, ETV3 (Homo sapiens, UniProt P41162-2 1-143); conditions: protein: recombinant; tags: N-terminal GST; dsDNA, one strand shown
# T12 sequence: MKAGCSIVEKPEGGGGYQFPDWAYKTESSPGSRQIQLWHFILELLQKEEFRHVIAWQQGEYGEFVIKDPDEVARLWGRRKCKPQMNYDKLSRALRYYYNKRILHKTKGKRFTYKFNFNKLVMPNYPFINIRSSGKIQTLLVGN
# Procedure, shortened: as §1
# ETV6 = ETV6 (Homo sapiens, UniProt P41212 1-452); conditions: protein: recombinant; tags: N-terminal GST; dsDNA, one strand shown
# Chain of ETV6 (P41212 whole entry): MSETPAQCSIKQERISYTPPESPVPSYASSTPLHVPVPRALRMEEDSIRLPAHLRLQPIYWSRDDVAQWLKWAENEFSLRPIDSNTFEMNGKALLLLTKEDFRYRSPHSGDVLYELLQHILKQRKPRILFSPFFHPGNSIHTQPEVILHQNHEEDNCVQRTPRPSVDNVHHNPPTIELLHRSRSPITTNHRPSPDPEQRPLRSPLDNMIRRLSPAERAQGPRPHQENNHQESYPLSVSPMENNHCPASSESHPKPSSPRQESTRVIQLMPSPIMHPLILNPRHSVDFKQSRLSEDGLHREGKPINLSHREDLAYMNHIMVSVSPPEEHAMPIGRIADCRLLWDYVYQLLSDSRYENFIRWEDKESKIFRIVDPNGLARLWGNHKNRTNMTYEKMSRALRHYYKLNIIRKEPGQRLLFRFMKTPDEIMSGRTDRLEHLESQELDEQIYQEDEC
# Procedure, shortened: as §1
sequence,measurement,setting,value
AGCACT,binding signal,FEV,"1.51 fold enrichment (6-mer frequency, TF over GST control)"
same,binding signal,ETV5,"1.37 fold enrichment (6-mer frequency, TF over GST control)"
same,binding signal,HSF1,"1.19 fold enrichment (6-mer frequency, TF over GST control)"
same,binding signal,SPIC,"1.32 fold enrichment (6-mer frequency, TF over GST control)"
same,binding signal,ELF4,"1.44 fold enrichment (6-mer frequency, TF over GST control)"
same,binding signal,ELK4,"1.31 fold enrichment (6-mer frequency, TF over GST control)"
same,binding signal,ETV2,"1.46 fold enrichment (6-mer frequency, TF over GST control)"
same,binding signal,ELF3,"1.26 fold enrichment (6-mer frequency, TF over GST control)"
same,binding signal,CRX,"1.18 fold enrichment (6-mer frequency, TF over GST control)"
same,binding signal,ETV1,"1.36 fold enrichment (6-mer frequency, TF over GST control)"
same,binding signal,ERF,"1.44 fold enrichment (6-mer frequency, TF over GST control)"
same,binding signal,ETV3L,"1.42 fold enrichment (6-mer frequency, TF over GST control)"
same,binding signal,ETS2,"1.43 fold enrichment (6-mer frequency, TF over GST control)"
same,binding signal,SPDEF,"1.4 fold enrichment (6-mer frequency, TF over GST control)"
same,binding signal,ETV7,"1.43 fold enrichment (6-mer frequency, TF over GST control)"
same,binding signal,ELF5,"1.52 fold enrichment (6-mer frequency, TF over GST control)"
same,binding signal,ETV3,"1.39 fold enrichment (6-mer frequency, TF over GST control)"
same,binding signal,ETV6,"1.44 fold enrichment (6-mer frequency, TF over GST control)"
